# Measurements published in ChEMBL document CHEMBL1157539, “Thousands of chemical starting points for antimalarial lead identification” (Nature, 2010).
# Test system: Plasmodium falciparum
# Experiment: GSK_TCMDC: Inhibition of Plasmodium falciparum 3D7 in whole red blood cells, using parasite LDH activity as an index of growth. Test compounds present at 2uM
# Assay type: functional
row,SMILES,Inhibition [%]
1,CCOc1cc(C(C)C)ccc1N1CCN(CCCCNC(=O)c2ccc(NC(=O)c3ccc(Cl)cc3)cc2)CC1,100
2,CC(C)COc1ccc(Cl)cc1Cc1ccc(-c2nc3cc(CCN(C)C)ccc3[nH]2)o1.Cl,92
3,CC(C)c1cn2c3c(cc(C(=O)N[C@@H](Cc4ccccc4)[C@H](O)CNC4CCCCC4)cc13)N(C)S(=O)(=O)CC2.O=CO,98
4,Cc1noc(C)c1-c1cccc(CNCc2ccc(-c3ccc(-c4nc5ccccc5[nH]4)s3)cc2)c1.O=C(O)C(F)(F)F,100
5,CCOC(=O)c1ccc(-c2cnc(N)c(-c3nc4cccc(C)c4[nH]3)c2)cc1,100
6,Cc1cccc(Nc2nccc(NCC(O)c3cccc(C(F)(F)F)c3)n2)c1 (stereo not given),100
7,N=C(N)NN=CC(=O)Nc1ccc(C(F)(F)F)cc1.O=S(=O)(O)O,100
8,Fc1ccccc1CNc1ncc(-c2ccsc2)c(-c2nccs2)n1,86
9,O=C(/C=C/c1ccc(Cl)c(Cl)c1)NCCCCCN1CCCC(C(=O)Nc2ccc(Cl)c(Cl)c2)C1 (stereo not given),100
10,Cc1cc(NCCC(=O)NCCOc2ccccc2)nc(Nc2ccccc2)n1.O=C(O)C(F)(F)F,94
11,Cc1nc(-c2ccc(-c3ccc(C(=O)Nc4ccc(I)c(OCC5CCCN5C)c4)cc3)c(C)c2)no1.Cl (stereo not given),97
12,O=C(Nc1ccc(Oc2ccccc2)cc1)N[C@@H](Cc1ccc(O)cc1)C(=O)NC1CCN(Cc2ccc(O)c([N+](=O)[O-])c2)C1 (stereo not given in full),100
13,COc1ccc2nccc(N3CCC(SCCNCc4cc5c(cn4)OCCO5)C3)c2n1.Cl (stereo not given),100
14,COc1ccc2cc(C(C)NC3CCN(c4cccc(NC(=O)c5ccncc5)c4)CC3)ccc2c1 (stereo not given),91
15,COCCCNc1sc(S(=O)(=O)c2ccccc2)nc1S(=O)(=O)c1ccc(C)cc1,84
16,COCCNCc1ccc(-c2ccccc2CNC2CCN(Cc3ccccc3)CC2)cc1.O=C(O)C(F)(F)F,97
17,COc1ccc(N2CCN(C(CNC(=O)C3CCCCC3)c3ccc4c(c3)OCO4)CC2)cc1 (stereo not given),92
18,Cc1cccc(Nc2nc(N)c3ccccc3n2)c1.Cl,99
19,Cc1cc(Nc2cccc(C#N)c2)nc(Nc2ccccc2C)n1,95
20,CN(C(=O)/C=C/c1cc(C(F)(F)F)ccc1F)C1CCN(CCCCCNC(=O)/C=C/c2ccc(Cl)c(Cl)c2)CC1,100

row,SMILES,Inhibition [%]
1,NC(=O)c1cc2nc(Nc3ccc(F)cc3)nc(Nc3ccc(S(N)(=O)=O)cc3)c2[nH]1.O=CO,100
2,Cc1ccc2[nH]c(C)cc(=NN=Cc3cccc(F)c3)c2c1,99
3,Cc1ccc(/C=C/C(=O)N2CCC(CCN3CCC(c4c[nH]c5ccccc45)CC3)CC2)cc1C,94
4,CCn1ncc(Cl)c1CN(C)S(=O)(=O)c1ccc2ccccc2c1,100
5,Cc1cc(CN2CCC(N3CC(c4ccccc4)(c4ccccc4)OC3=O)C2)ccc1O (stereo not given),96
6,CCC(C)NS(=O)(=O)c1ccc2nc(Nc3ccc(C)cc3)n([C@H](C)C(C)(C)C)c2c1 (stereo not given in full),98
7,Cc1cc(NC(=O)c2cccs2)ccc1OC1CCN(Cc2ccc(C#N)cc2)C1.O=C(O)C(F)(F)F (stereo not given),82
8,CCCCc1ccc(C(=O)Nc2ccc3nc(N4CCN(CC)CC4)cc(C)c3c2)cc1,91
9,CCOC(=O)c1cncc(/C=C/c2cc(C)cnc2N)c1,86
10,CC1CN(c2ccc(NC(=O)c3ccsc3)cc2C(=O)N2CCN(Cc3ccc(C(C)(C)C)cc3)CC2)CC(C)O1 (stereo not given),90
11,O=C(Cn1c(SCc2cccc(F)c2F)cc(=O)c2ccccc21)N(CCc1c[nH]cn1)Cc1ccc(-c2ccc(C(F)(F)F)cc2)cc1,100
12,Cc1n[nH]c2ccc(-c3cc(OC[C@@H](N)Cc4ccccc4)cnc3-c3ccc(OCc4cccc(F)c4)cc3)cc12.O=C(O)C(F)(F)F,98
13,O=C(Cc1cccs1)NC(CCCN1CCC(Oc2cccc(Cl)c2)CC1)c1ccc(Cl)c(Cl)c1 (stereo not given),86
14,Nc1cccc(CNCc2ccc(-c3cccc(-c4nc5ccccc5[nH]4)c3)cc2)c1.O=C(O)C(F)(F)F,100
15,Cc1cccc2nc(-c3cccc(-c4cccc(NC(=O)Cc5ccc[n+]([O-])c5)c4)c3)[nH]c12,100
16,Cl.N=C(N)NN=Cc1c2ccccc2c(Cl)c2cc(Cl)ccc12,97
17,Cc1cc(NC(=O)c2ccc(S(=O)(=O)N(Cc3ccccc3)C(C)C)cc2)no1,87
18,O=S(=O)(c1cc(Cl)sc1Cl)N(CCC(O)(C(F)(F)F)C(F)(F)F)Cc1cccc(O)c1,98
19,O=C(Nc1cccc(-c2nn3ncccc3c2-c2ccnc(Nc3ccccc3)n2)c1)c1c(F)cccc1F,98
20,C=CCOC(=O)N1CCC(CNCc2cccc(-c3ccc(-c4nc5cccc(C)c5[nH]4)cc3)c2)C1.O=C(O)C(F)(F)F (stereo not given),100
